Screens as filed in PubChem BioAssay.
Compounds with a hit are over-represented: about 1.8% of the library has one in this group of screens.
iPSC survival up: enhancers of single-cell hiPSC survival, primary screen, ATPlite luminescence. 100% = ROCK inhibitor wells, 0% = DMSO. survival enhancement, % at 20 µM. 0.044% of 360,000 active; in the data active = survival enhancement above about 18%;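 note: cells exposed to compounds for 16 hours before the ATP read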
ABCB6 inh 2: ABCB6 transporter inhibitors, primary screen, K562-ABCB6 cells, flow cytometry, MLPCN library | ATP-binding cassette sub-family B member 6 (Homo sapiens), Q9NP58 | K562-ABCB6 porphyrin accumulation, 1 h; active compounds read low | fluorescence ratio to DMSO, % at 10 µM | 0.19% of 360,000 active;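 active = fluorescence ratio to DMSO below 75%, the collection mean minus 3 SD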;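 note: signal is porphyrin accumulated inside mitochondria; 100% equals median channel fluorescence of DMSO control wells; lower ratio means ABCB6 inhibition with less porphyrin fluorescence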
CendR NRP1 mod: modulators of CendR peptide binding to NRP-1, primary screen, biochemical, fluorescence polarization, uHTS. Neuropilin-1 (Homo sapiens), O14786. FAM-RPARPAR peptide binding to NRP-1. inhibition, % at 25 µM. 0.85% of 360,000 active. AID 602438, 2012;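 active = inhibition or corrected inhibition above about 18%, plus a signal ratio from 0.5 to 1.5, limit read from the data, passing the limit was not always enough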
ARNT TACC3 PPI: disruptors of ARNT/TACC3 protein interaction, primary screen, biochemical, AlphaScreen, single concentration; Transforming acidic coiled-coil-containing protein 3 (Homo sapiens), Q9Y6A5; AlphaScreen His-ARNT PAS-B/GST-TACC3 binding, luminescence; TACC3 fragment carries E629A point mutation; inhibition, % at 9.99 µM; 0.66% of 390,000 active;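 active = mean inhibition of replicates at least 50% and at least half of replicates each reaching 50%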;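 note: 0% = complete ARNT plus TACC3 wells and 100% = ARNT alone without TACC3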
GSIS activator: GLuc luminescence reporter in INS-1E cells, primary screen for activators of glucose-dependent secretion of insulin. INS-1E GLuc reporter insulin secretion, 2-3 h. activation, % at 16.6 µM. 0.61% of 370,000 active. AID 743287, 2014;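 active = lowest replicate activation of at least 40%, so every replicate reaches that level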;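 note: 0% = median of neutral control wells and 100% = median of IBMX positive control wells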
The depositor's hits bear a star; · = no result given.

SMILES	iPSC survival up	ABCB6 inh 2	CendR NRP1 mod	ARNT TACC3 PPI	GSIS activator
C[C@@]12C(=O)N(CC3CC3)CC(=O)N1[C@H](/C=C/c1ccccc1)[C@@H]1C(=O)N(c3ccccc3)C(=O)[C@@H]12	-2	103	28*	10	·
COc1ccc(CCNC(=O)c2c(O)c3cccc4c3n(c2=O)CC4)cc1OC	0	·	44*	-4	·
O=C(c1cccnc1)N1CCCCN2[C@H](CO)[C@@H](c3ccc(C#Cc4ccccc4)cc3)[C@H]2C1	·	·	·	2	·
CSCCC1NC(=O)C(C(C)=NNC(N)=O)=C1O (centres undefined)	-1	95	9	74*	19
O=S(=O)(c1ccc(-c2csc(Nc3ccc(Br)cc3)n2)cc1)N1CCCC1	0	90	-9	-3	89*
CCN(C(=S)Nc1cccnc1)c1ccccc1	-1	97	7	1	7
O=S(=O)(c1ccccc1)c1cnc(-c2cccnc2)nc1-c1ccc(Cl)c(Cl)c1	1	86	20*	-6	·
CCC1(C)CC(c2nc(-c3ccc(OC)cc3)cs2)CCS1 (centres undefined)	-2	99	32*	-6	-6
COc1ccccc1CNC(=O)c1cc(-c2ccccc2)nn1CC1CC(c2cccc([N+](=O)[O-])c2)=NO1 (centres undefined)	-2	96	-26	-13	-9
O=C(COCc1cc(-c2ccc3c(c2)OCO3)on1)N1CCN(c2cccc(C(F)(F)F)c2)CC1	0	104	19*	-4	-35
CN1C(=O)c2cc(NC(=O)c3ccccc3)ccc2OC[C@@H]2O[C@@H](CC(=O)NCC3CC3)CC[C@@H]21	·	·	·	3	0
c1ccc(OCCNc2ccn3nc(-c4ccccc4)cc3n2)cc1	2	101	-6	·	-1
CCOc1ccc(-c2nnn(CC(=O)Nc3ccccc3OC)n2)cc1OCC	-1	98	1	1	68*
COc1ccc(S(=O)(=O)Nc2ccc3c(c2)C(=O)N([C@H](C)CO)C[C@H](C)[C@@H](CN(C)C(=O)NC(C)C)OCCCC[C@H](C)O3)cc1	·	·	·	-1	-2
Cc1cccc(COCC(CC(C)C)N2CCN(C(=O)c3ccc(C(F)(F)F)cc3)CCC2=O)c1 (centres undefined)	-1	88	-1	-1	-9
CC1=CC(C)C2(CO)COC(c3ccc(O)cc3)C1C2C (centres undefined)	0	305	0	-5	-16
Cc1ccc(S(=O)(=O)Nc2ccc3c(c2)C(=O)N([C@@H](C)CO)C[C@H](C)[C@H](CN(C)C(=O)c2ccncc2)OCCCC[C@@H](C)O3)cc1	·	·	·	-15	8
